Reference: PubChem BioAssay AID1159580 (chemical genetic matrix, 2015)
The campaign covered roughly 5,500 compounds. About 2,000 (36%) were called active. Not shown: some 18% with an inconclusive outcome. Rule as the data show it: active = normalized growth mostly below about 0.91 (no sharp cut-off); inconclusive = no clear call, values can overlap the other calls; inactive = mostly above about 0.92. The list shows a part of the results.

Experiment: chemical genetic growth profiling, strain panel (AID 1159580);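 also: tested at 20 µM; growth read once vehicle control cultures reached saturation at 30 °C; 1 = growth at the plate median or of vehicle wells; lower values mean less growth of the strain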
Conditions: growth OD
[1] = S. cerevisiae deletion strains, locus YDL101C, strain DUN1, stronger effect = lower value
[2] = S. cerevisiae deletion strains, locus YHR030C, strain SLT2, stronger effect = lower value
[3] = S. cerevisiae deletion strains, locus YGR078C, strain PAC10, stronger effect = lower value
[4] = S. cerevisiae deletion strains, locus YMR263W, strain SAP30, stronger effect = lower value
[5] = S. cerevisiae deletion strains, locus YNL322C, strain KRE1, stronger effect = lower value
[6] = S. cerevisiae deletion strains, locus YPL241C, strain CIN2, stronger effect = lower value
[7] = S. cerevisiae deletion strains, locus YAL013W, strain DEP1, stronger effect = lower value
[8] = S. cerevisiae deletion strains, locus YBR229C, strain ROT2, stronger effect = lower value
[9] = S. cerevisiae deletion strains, locus YDL134C, strain PPH21, stronger effect = lower value
[10] = S. cerevisiae deletion strains, locus YDR150W, strain NUM1, stronger effect = lower value
[11] = S. cerevisiae deletion strains, locus YEL061C, strain CIN8, stronger effect = lower value
[12] = S. cerevisiae deletion strains, locus YHR087W, strain rtc3, stronger effect = lower value
[13] = S. cerevisiae deletion strains, locus YJR043C, strain POL32, stronger effect = lower value
[14] = S. cerevisiae deletion strains, locus YJR075W, strain HOC1, stronger effect = lower value
[15] = S. cerevisiae deletion strains, locus YLR039C, strain RIC1, stronger effect = lower value
[16] = S. cerevisiae deletion strains, locus YLR058C, strain SHM2 (second series), stronger effect = lower value
[17] = S. cerevisiae deletion strains, locus YLR085C, strain ARP6, stronger effect = lower value
[18] = S. cerevisiae deletion strains, locus YLR262C, strain YPT6, stronger effect = lower value
[19] = S. cerevisiae deletion strains, locus YML094W, strain GIM5, stronger effect = lower value
[20] = S. cerevisiae deletion strains, locus YMR219W, strain ESC1, stronger effect = lower value
[21] = S. cerevisiae deletion strains, locus YNL128W, strain TEP1, stronger effect = lower value
[22] = S. cerevisiae deletion strains, locus YNL153C, strain GIM3, stronger effect = lower value
[23] = S. cerevisiae deletion strains, locus YNL298W, strain CLA4 (second series), stronger effect = lower value
[24] = S. cerevisiae deletion strains, locus YNR030W, strain Alg12, stronger effect = lower value
[25] = S. cerevisiae deletion strains, locus YPL055C, strain LGE1, stronger effect = lower value
[26] = S. cerevisiae deletion strains, locus YPR135W, strain CTF4, stronger effect = lower value
[27] = S. cerevisiae deletion strains, locus YJL187C, strain SWE1, stronger effect = lower value
[28] = S. cerevisiae deletion strains, locus YOL006C, strain TOP1, stronger effect = lower value

Measured: normalized growth

Clc1ccc2c(c1)c1ccccc1n2CN1CCOCC1
inactive: S. cerevisiae deletion strains, locus YAR019C, strain CDC15, stronger effect = lower value 0.935 | S. cerevisiae deletion strains, locus YBL105C, strain PKC1, stronger effect = lower value 0.941 | S. cerevisiae deletion strains, locus YBR135W, strain CKS1, stronger effect = lower value 0.925 | S. cerevisiae deletion strains, locus YBR136W, strain MEC1, stronger effect = lower value 0.957 | S. cerevisiae deletion strains, locus YBR160W, strain CDC28, stronger effect = lower value 0.945 | S. cerevisiae deletion strains, locus YDL017W, strain CDC7, stronger effect = lower value 0.938 | S. cerevisiae deletion strains, locus YDL028C, strain MPS1, stronger effect = lower value 0.95 | [1] 0.975 | S. cerevisiae deletion strains, locus YDL108W, strain KIN28, stronger effect = lower value 0.949 | S. cerevisiae deletion strains, locus YDL132W, strain cdc53, stronger effect = lower value 0.918 | S. cerevisiae deletion strains, locus YDL214C, strain PRR2, stronger effect = lower value 0.753 | S. cerevisiae deletion strains, locus YDR052C, strain DBF4, stronger effect = lower value 0.951 | S. cerevisiae deletion strains, locus YDR054C, strain cdc34, stronger effect = lower value 0.926 | S. cerevisiae deletion strains, locus YDR226W, strain ADK1, stronger effect = lower value 0.933 | S. cerevisiae deletion strains, locus YFL009W, strain cdc4, stronger effect = lower value 0.934 | S. cerevisiae deletion strains, locus YFL029C, strain CAK1, stronger effect = lower value 0.917 | S. cerevisiae deletion strains, locus YFR003C, strain YPI1, stronger effect = lower value 0.945 | S. cerevisiae deletion strains, locus YFR019W, strain FAB1, stronger effect = lower value 0.894 | S. cerevisiae deletion strains, locus YFR028C, strain CDC14, stronger effect = lower value 0.952 | S. cerevisiae deletion strains, locus YGR052W, strain FMP48, stronger effect = lower value 0.603 | S. cerevisiae deletion strains, locus YHR079C, strain IRE1, stronger effect = lower value 0.79 | S. cerevisiae deletion strains, locus YHR082C, strain KSP1, stronger effect = lower value 0.764 | S. cerevisiae deletion strains, locus YHR205W, strain SCH9, stronger effect = lower value 0.714 | S. cerevisiae deletion strains, locus YIL147C, strain SLN1, stronger effect = lower value 0.944 | S. cerevisiae deletion strains, locus YJL095W, strain BCK1, stronger effect = lower value 0.724 | S. cerevisiae deletion strains, locus YJL128C, strain PBS2, stronger effect = lower value 0.921 | S. cerevisiae deletion strains, locus YJL157C, strain FAR1, stronger effect = lower value 0.722 | S. cerevisiae deletion strains, locus YJR016C, strain ILV3, stronger effect = lower value 0.943 | S. cerevisiae deletion strains, locus YJR066W, strain TOR1 (second series), stronger effect = lower value 0.738 | S. cerevisiae deletion strains, locus YJR066W, strain TOR1, stronger effect = lower value 0.619 | S. cerevisiae deletion strains, locus YKL101W, strain HSL1, stronger effect = lower value 0.728 | S. cerevisiae deletion strains, locus YKL193C, strain SDS22, stronger effect = lower value 0.916 | S. cerevisiae deletion strains, locus YLR133W, strain CKI1, stronger effect = lower value 0.776 | S. cerevisiae deletion strains, locus YML070W, strain DAK1, stronger effect = lower value 0.748 | S. cerevisiae deletion strains, locus YMR001C, strain CDC5, stronger effect = lower value 0.92 | S. cerevisiae deletion strains, locus YMR205C, strain PFK2 (second series), stronger effect = lower value 0.757 | S. cerevisiae deletion strains, locus YMR277W, strain FCP1, stronger effect = lower value 0.929 | S. cerevisiae deletion strains, locus YNL006W, strain LST8, stronger effect = lower value 0.934 | S. cerevisiae deletion strains, locus YNL020C, strain ARK1, stronger effect = lower value 0.771 | S. cerevisiae deletion strains, locus YNL161W, strain CBK1, stronger effect = lower value 0.928 | S. cerevisiae deletion strains, locus YNL183C, strain NPR1, stronger effect = lower value 0.658 | S. cerevisiae deletion strains, locus YNL207W, strain RIO2, stronger effect = lower value 0.914 | S. cerevisiae deletion strains, locus YNL222W, strain SSU72, stronger effect = lower value 0.927 | S. cerevisiae deletion strains, locus YOL078W, strain AVO1, stronger effect = lower value 0.93 | S. cerevisiae deletion strains, locus YOL136C, strain PFK27, stronger effect = lower value 0.72 | S. cerevisiae deletion strains, locus YOR231W, strain MKK1, stronger effect = lower value 0.834 | S. cerevisiae deletion strains, locus YOR329C, strain SCD5, stronger effect = lower value 0.934 | S. cerevisiae deletion strains, locus YPL153C, strain RAD53, stronger effect = lower value 0.786 | S. cerevisiae deletion strains, locus YPL209C, strain IPL1, stronger effect = lower value 0.939 | S. cerevisiae deletion strains, locus YPR025C, strain CCL1, stronger effect = lower value 0.934 | S. cerevisiae deletion strains, locus YPR106W, strain ISR1, stronger effect = lower value 0.94 | S. cerevisiae deletion strains, locus YPR111W, strain DBF20, stronger effect = lower value 0.939 | S. cerevisiae deletion strains, strain NNK1, stronger effect = lower value 0.949 | S. cerevisiae deletion strains, strain TSCII, stronger effect = lower value 0.912
active: S. cerevisiae deletion strains, locus YDR477W, strain SNF1, stronger effect = lower value 0.541 | S. cerevisiae deletion strains, locus YER123W, strain YCK3, stronger effect = lower value 0.588 | S. cerevisiae deletion strains, locus YER133W, strain GLC7, stronger effect = lower value 0.641 | S. cerevisiae deletion strains, locus YGR040W, strain KSS1, stronger effect = lower value 0.592 | S. cerevisiae deletion strains, locus YGR092W, strain DBF2, stronger effect = lower value 0.208 | [2] 0.679 | S. cerevisiae deletion strains, locus YKL048C, strain ELM1, stronger effect = lower value 0.696 | S. cerevisiae deletion strains, locus YKL067W, strain YNK1, stronger effect = lower value 0.709 | S. cerevisiae deletion strains, locus YKL203C, strain TOR2, stronger effect = lower value 0.598 | S. cerevisiae deletion strains, locus YLR113W, strain HOG1, stronger effect = lower value 0.755 | S. cerevisiae deletion strains, locus YLR403W, strain SFP1, stronger effect = lower value 0.612 | S. cerevisiae deletion strains, locus YNL307C, strain MCK1 (second series), stronger effect = lower value 0.602 | S. cerevisiae deletion strains, locus YOR061W, strain CKA2, stronger effect = lower value 0.558 | S. cerevisiae deletion strains, locus YOR119C, strain RIO1, stronger effect = lower value 0.501 | S. cerevisiae deletion strains, locus YPL031C, strain PHO85, stronger effect = lower value 0.545 | S. cerevisiae deletion strains, locus YPL204W, strain HRR25, stronger effect = lower value 0.641 | S. cerevisiae deletion strains, locus YPL256C, strain CLN2, stronger effect = lower value 0.823

COc1ccc2c(c1)c(CC(=O)N1CCOCC1)c(C)n2C(=O)c1ccc(Cl)cc1
inactive: S. cerevisiae deletion strains, locus YAL040C, strain CLN3, stronger effect = lower value 0.996 | S. cerevisiae deletion strains, locus YCL061C, strain MRC1 (second series), stronger effect = lower value 1.01 | S. cerevisiae deletion strains, locus YDR363W, strain ESC2, stronger effect = lower value 1.03 | S. cerevisiae deletion strains, locus YER002W, strain NOP16, stronger effect = lower value 0.998 | [3] 1.01 | S. cerevisiae deletion strains, locus YGR229C, strain SMI1, stronger effect = lower value 1 | [4] 1.01 | S. cerevisiae deletion strains, locus YNL175C, strain NOP13, stronger effect = lower value 1.01 | S. cerevisiae deletion strains, locus YNL197C, strain WHI3, stronger effect = lower value 1.01 | S. cerevisiae deletion strains, locus YNL224C, strain SQS1, stronger effect = lower value 0.993 | [5] 1.01 | S. cerevisiae deletion strains, locus YOR083W, strain WHI5 (second series), stronger effect = lower value 0.999 | [6] 1.01

O=S(=O)(CCN1CCOCC1)c1ccc(Cl)cc1
inactive: [7] 0.995 | [8] 0.982 | [1] 0.967 | [9] 0.993 | [10] 1.01 | [11] 0.993 | [3] 0.983 | [2] 1.06 | [12] 0.982 | [13] 1 | [14] 0.998 | [15] 1 | [16] 0.963 | [17] 0.974 | [18] 1.07 | [19] 0.982 | [20] 0.982 | [4] 0.99 | [21] 0.987 | [22] 1.01 | [23] 0.996 | [5] 0.985 | [24] 0.987 | [25] 0.982 | [6] 0.986 | [26] 1.15 | S. cerevisiae strains, strain wild type, stronger effect = lower value 0.976

O=C(O)c1ccc(N=Cc2ccc3c(c2)OCO3)cc1
inactive: [7] 1 | [8] 0.991 | [1] 0.983 | [10] 0.879 | [11] 1.01 | [3] 0.994 | [2] 0.999 | [12] 1 | [27] 0.985 | [13] 0.997 | [14] 0.979 | S. cerevisiae deletion strains, locus YKL190W, strain CNB1, stronger effect = lower value 1 | [15] 0.991 | [16] 0.99 | [17] 1.05 | [18] 0.998 | [19] 1 | [20] 0.988 | S. cerevisiae deletion strains, locus YMR307W, strain GAS1, stronger effect = lower value 1.02 | [21] 1.04 | [22] 0.98 | [23] 1.04 | [5] 0.991 | [24] 1.01 | [28] 1.04 | [25] 0.984 | [6] 0.992 | [26] 0.997

O=C(O/N=C\c1ccc2c(c1)OCO2)c1ccccc1Br
active: [7] 0.907 | [9] 0.827 | [11] 0.844 | [3] 0.927 | [2] 0.315 | [15] 0.491 | [17] 0.465 | [18] 0.577 | [19] 0.815 | [4] 0.892 | [23] 0.826 | [24] 0.857 | [25] 0.728 | [6] 0.834 | [26] 0.591
inactive: [8] 0.949 | [1] 0.961 | [10] 0.872 | [12] 0.928 | [27] 0.964 | [13] 0.926 | [14] 0.935 | [16] 0.973 | [20] 0.959 | [22] 0.959 | [5] 0.95

Cc1cc(C2=CSC3=NCCN23)ccc1Cl
inactive: [7] 0.99 | [8] 1.01 | [1] 0.974 | [9] 0.989 | [10] 0.974 | [11] 1 | [3] 0.989 | [2] 0.872 | [12] 1.01 | [27] 1 | [13] 0.999 | [14] 0.982 | [15] 1.02 | [16] 0.996 | [17] 0.933 | [18] 1.03 | [19] 0.99 | [20] 0.987 | [4] 0.998 | [22] 0.992 | [23] 0.946 | [5] 0.989 | [24] 0.994 | [28] 0.752 | [25] 1.02 | [6] 0.975 | [26] 0.709
